Rce1 inh = yeast Rce1p protease inhibitors, primary screen, biochemical, fluorescence, cell-free homogeneous. CAAX prenyl protease 2 (Saccharomyces cerevisiae (strain ATCC 204508 / S288c)), Q03530. yeast membranes, quenched prenylated peptide cleavage fluorescence. calls only. hit rate 0.27% among 290,000. AID 2563, 2010;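 active means fall in fluorescence gain of 50% or more versus controls, with final raw signal at or below 3038400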;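 further: plate controls were neutral control wells for no effect and wells lacking membranes for full effect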
Target sequence (Q03530 whole entry, looked up): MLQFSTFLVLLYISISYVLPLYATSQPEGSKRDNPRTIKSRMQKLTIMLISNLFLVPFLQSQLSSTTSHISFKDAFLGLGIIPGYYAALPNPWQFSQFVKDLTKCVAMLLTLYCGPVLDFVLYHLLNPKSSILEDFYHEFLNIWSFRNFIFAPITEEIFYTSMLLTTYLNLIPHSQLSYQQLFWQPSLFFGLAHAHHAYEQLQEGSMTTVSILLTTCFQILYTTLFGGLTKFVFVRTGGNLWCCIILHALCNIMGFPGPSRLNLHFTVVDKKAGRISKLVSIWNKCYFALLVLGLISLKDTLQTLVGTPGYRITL
PfM18AAP inh-1 = PfM18AAP inhibitors, malaria aminopeptidase, primary screen, biochemical, QFRET, recombinant enzyme; hit rate 1.2% among 290,000; M18 aspartyl aminopeptidase (Plasmodium falciparum 3D7); AID 1822, 2009; H-Glu-NHMec fluorogenic cleavage; inhibition, % at 7.35 µM;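 active means inhibition above the campaign mean inhibition over all tested compounds plus 3 SD, cut at about 28% in these data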;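 further: 0% = plate median of test compound wells and 100% = 2 mM ZnCl2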
Granule exo inh = LAMP-1 surface exposure blockers, TALL-104 cells – cell-based, flow cytometry, MLPCN library, primary screen; AID 651702, 2012; hit rate 0.66% among 360,000; inhibition, % at 10 µM; TALL-104 LAMP-1 surface exposure; cells stimulated with thapsigargin and PMA;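 active means inhibition above about 55%, limit read from the data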
ABHD5 PLIN5 PPI = ABHD5-PLIN5 interaction inhibitors, primary screen, cell lysate, split luciferase complementation, luminescence | Split G. princeps luciferase complementation, 4 h | inhibition, % at 4 µM | hit rate 0.78% among 360,000 | Perilipin-5 (Homo sapiens) + 1-acylglycerol-3-phosphate O-acyltransferase ABHD5 (Homo … | AID 602281, 2012;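 active means inhibition above the mean inhibition across every tested compound plus 3 SD, cut at about 22% in these data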;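 further: 0% = DMSO only wells and the 100% control is not disclosed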
Platelet DG rel = inhibitors of platelet dense granule secretion, primary screen, cell-based, MLPCN, human platelets; human platelet-rich plasma, SFLLRN dense granule ATP release, luminescence; inhibition, %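 (compounds screened at 7.5 µM in platelet-rich plasma)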; hit rate 0.22% among 300,000; AID 1663, 2009;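 active means mean replicate score, as percent of positive control, at or above 50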
PfM18AAP inh-2 = PfM18AAP inhibitors, malaria aminopeptidase, confirmation, biochemical, QFRET, recombinant enzyme, triplicate; shares compounds with PfM18AAP inh-1; H-Glu-NHMec fluorogenic cleavage; inhibition, % at 7.35 µM; hit rate 28% among 2,400;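 active means mean inhibition over replicate wells above the hit cutoff set for the earlier primary screen, cut at about 29% in these data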;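 further: 0% = median of test compound wells and 100% = 2 mM ZnCl2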
CTSL1 counter = cathepsin L1 inhibitors, retest, confirmation, counter-screen for PFM18AAP inhibitor project, biochemical, QFRET, triplicate | 2,400 tested, under 10 active | AID 2178, 2009 | shares compounds with PfM18AAP inh-1 | inhibition, % at 5.96 µM | purified cathepsin L1, Z-Leu-Arg-MCA fluorescence;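 active means average inhibition across replicates above the hit cutoff set in the earlier primary screen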;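 further: 0% = median of test compound wells and 100% = Z-Phe-Ala-diazomethylketone 1 µM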
Target sequence (P07711 whole entry, looked up): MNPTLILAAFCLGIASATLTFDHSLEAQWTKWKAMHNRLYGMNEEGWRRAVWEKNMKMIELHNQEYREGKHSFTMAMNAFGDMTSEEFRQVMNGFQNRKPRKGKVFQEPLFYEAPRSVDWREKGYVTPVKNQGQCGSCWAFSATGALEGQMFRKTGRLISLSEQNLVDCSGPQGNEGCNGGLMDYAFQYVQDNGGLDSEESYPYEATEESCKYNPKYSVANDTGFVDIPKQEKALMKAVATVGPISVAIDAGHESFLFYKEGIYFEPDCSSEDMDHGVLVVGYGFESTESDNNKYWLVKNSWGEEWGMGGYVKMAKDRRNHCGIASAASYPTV
An asterisk follows results filed as active. Rows were chosen to be rich in hits. Some 2.6% of all compounds tested hit in one or more screens of this group.

What do the screens show for `Cn1c(=O)c2c([nH]c(=S)n2CCCc2ccccc2)n(C)c1=O`?
Rce1 inh: inactive; PfM18AAP inh-1: 44*; Granule exo inh: 4; ABHD5 PLIN5 PPI: -10; Platelet DG rel: -7; PfM18AAP inh-2: 30*; CTSL1 counter: -1

Results for COC1=C(N)C(=O)c2nc(C)ccc2C1=O ?
Granule exo inh: -8; ABHD5 PLIN5 PPI: -48

Results for Cc1ccc2nc(NC(=O)c3cc(-c4ccco4)nc4ccccc34)sc2c1 ?
Rce1 inh: inactive; PfM18AAP inh-1: -2; Granule exo inh: 5; ABHD5 PLIN5 PPI: 8; Platelet DG rel: -11

What do the screens show for `O=C(Nc1ccc(Cl)cc1)c1nc[nH]c1C(=O)NCc1ccccc1`?
Granule exo inh: -2; ABHD5 PLIN5 PPI: -1

What do the screens show for `O=C(COc1cccc2cccnc12)NNC(=S)Nc1ccccc1`?
Rce1 inh: inactive; PfM18AAP inh-1: 35*; Platelet DG rel: -4; PfM18AAP inh-2: 77*; CTSL1 counter: 0

What do the screens show for `CC[n+]1c(/C=C/C=C/N(C(C)=O)c2ccccc2)sc2cc(OC)ccc21`?
PfM18AAP inh-1: 43*; PfM18AAP inh-2: -36; CTSL1 counter: 1

How did O=c1c2ccccc2cnn1Cc1n[nH]c(=S)n1-c1ccccc1Cl do in these assays?
Rce1 inh: inactive; PfM18AAP inh-1: 38*; Granule exo inh: -5; ABHD5 PLIN5 PPI: 12; Platelet DG rel: 9; PfM18AAP inh-2: 6; CTSL1 counter: 1

What do the screens show for `Cn1c(=O)[nH]c(=O)c2c1[nH]c(=S)n2CCCc1ccccc1`?
Rce1 inh: inactive; PfM18AAP inh-1: 58*; Granule exo inh: 2; ABHD5 PLIN5 PPI: -13; Platelet DG rel: 6; PfM18AAP inh-2: 41*; CTSL1 counter: 2

How did CCCCn1c(-c2ccc(OC)cc2)nc2c(=O)n(C)c(=O)[nH]c21 do in these assays?
Rce1 inh: inactive; PfM18AAP inh-1: 0; Granule exo inh: 7; ABHD5 PLIN5 PPI: 0; Platelet DG rel: 4

Results for O=C(N/N=C/c1ccc(O)c(O)c1)N/N=C/c1ccc(O)c(O)c1 ?
Rce1 inh: inactive; PfM18AAP inh-1: 80*; Granule exo inh: -2; ABHD5 PLIN5 PPI: -4; Platelet DG rel: 7; PfM18AAP inh-2: 64*; CTSL1 counter: -5

Results for O=C(CNc1ccc2ccccc2c1)N/N=C/c1ccc(OC(=O)/C=C/c2ccco2)cc1 ?
Rce1 inh: inactive; PfM18AAP inh-1: 17; Granule exo inh: 1; ABHD5 PLIN5 PPI: 5; Platelet DG rel: -1

How did CCCCC(=O)Nc1cccc(-c2cn3ccsc3n2)c1 do in these assays?
Rce1 inh: inactive; PfM18AAP inh-1: -10; Granule exo inh: -9; ABHD5 PLIN5 PPI: 3; Platelet DG rel: 5

What do the screens show for `O=C(CSc1ncn[nH]1)N1CCCCC1`?
Rce1 inh: inactive; PfM18AAP inh-1: 45*; Granule exo inh: -3; ABHD5 PLIN5 PPI: 5; Platelet DG rel: 3; PfM18AAP inh-2: -11; CTSL1 counter: 5

Results for CC(=O)c1ccc(-c2ccc([C@H]3[C@@H]4C=CCC[C@@]4(C)C(=O)N3Cc3ccccc3)c(F)c2)cc1 ?
Rce1 inh: inactive; Granule exo inh: 2; ABHD5 PLIN5 PPI: -6; Platelet DG rel: -1

Results for Fc1cccc(C[n+]2csc3ccccc32)c1 ?
Rce1 inh: inactive; PfM18AAP inh-1: 34*; Granule exo inh: 16; ABHD5 PLIN5 PPI: 36*; Platelet DG rel: 7; PfM18AAP inh-2: 6; CTSL1 counter: 0

How did O=C(N/N=C/c1ccc(O)c(O)c1)c1ccc(CSc2cccc3cccnc23)cc1 do in these assays?
Rce1 inh: inactive; PfM18AAP inh-1: 57*; Granule exo inh: 2; ABHD5 PLIN5 PPI: 5; Platelet DG rel: 3; PfM18AAP inh-2: 49*; CTSL1 counter: -5

Results for Cc1[nH]nc(-c2ccc(O)cc2O)c1-c1nc2ccccc2s1 ?
Rce1 inh: inactive; PfM18AAP inh-1: 1; Granule exo inh: -4; ABHD5 PLIN5 PPI: 11; Platelet DG rel: -7

Results for CCN(CC)P(=O)(Nc1ccc([N+](=O)[O-])cc1)c1c(C)nn(CCC#N)c1NC(=O)c1ccc(Cl)cc1 (configuration not stated) ?
Rce1 inh: inactive; PfM18AAP inh-1: 58*; Granule exo inh: 2; ABHD5 PLIN5 PPI: -2; Platelet DG rel: 10; PfM18AAP inh-2: 8; CTSL1 counter: -1

How did C/C(=N\Nc1nc2ccccc2[nH]1)c1ccc2c(c1)OCO2 do in these assays?
Rce1 inh: inactive; PfM18AAP inh-1: 23; Granule exo inh: 18; ABHD5 PLIN5 PPI: 9; Platelet DG rel: 9

What do the screens show for `COc1ccccc1N1C(=O)C2C3C=CC(CC3)C2C1=O` (configuration not stated)?
Rce1 inh: inactive; PfM18AAP inh-1: -4; Granule exo inh: -4; ABHD5 PLIN5 PPI: -3; Platelet DG rel: 10

Results for CC(=O)c1c(C)nc2ccccc2c1N ?
Rce1 inh: inactive; PfM18AAP inh-1: 14; Granule exo inh: -2; ABHD5 PLIN5 PPI: 6; Platelet DG rel: -4

How did O=S(=O)(O)c1cc(O)c2c(O)c(N=Nc3cc(Cl)ccc3O)c(S(=O)(=O)O)cc2c1 do in these assays?
Rce1 inh: inactive; PfM18AAP inh-1: 45*; Granule exo inh: 7; ABHD5 PLIN5 PPI: 24*; Platelet DG rel: 16; PfM18AAP inh-2: 29*; CTSL1 counter: 1

How did Cc1c(OCC(=O)N2CCC[C@@H]2C(=O)O)ccc2c3c(c(=O)oc12)CCC3 do in these assays?
Rce1 inh: inactive; PfM18AAP inh-1: 5; Granule exo inh: -7; ABHD5 PLIN5 PPI: -9; Platelet DG rel: -1

What do the screens show for `Cc1ccccc1C(=O)NNc1ccc([N+](=O)[O-])cc1`?
Rce1 inh: inactive; PfM18AAP inh-1: 60*; Granule exo inh: -2; ABHD5 PLIN5 PPI: 1; Platelet DG rel: -6; PfM18AAP inh-2: 48*; CTSL1 counter: 2

How did N#CC1=C(N)Nc2ncnn2C1c1ccc([N+](=O)[O-])cc1 (configuration not stated) do in these assays?
Rce1 inh: inactive; PfM18AAP inh-1: 16; Granule exo inh: -1; ABHD5 PLIN5 PPI: 0; Platelet DG rel: -3

What do the screens show for `CCN(CC)CCOC(=O)/C=C/c1ccccc1`?
Rce1 inh: inactive; PfM18AAP inh-1: -13; Granule exo inh: -7; ABHD5 PLIN5 PPI: -4; Platelet DG rel: 2

Results for CCOc1ccc(N=c2scc(-c3ccc(OC)cc3)n2CCO)cc1 ?
Rce1 inh: inactive; PfM18AAP inh-1: 9; Granule exo inh: 0; ABHD5 PLIN5 PPI: 0; Platelet DG rel: 6

Results for Oc1ccc(N2CCN(Cc3cc4c(cc3Br)OCCO4)CC2)cc1 ?
Rce1 inh: inactive; PfM18AAP inh-1: 39*; Granule exo inh: -1; ABHD5 PLIN5 PPI: 12; Platelet DG rel: -10; PfM18AAP inh-2: -13; CTSL1 counter: -1
